Screen size: about 2,100 compounds; about 770 (37%) were called active.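 How the source made its calls: active means by-eye trace score of 1 for enhancers or -1 for inhibitors, so actives lie on both sides (some results past the limit were not filed as active); inactive means score 0, or 3 fluorescent, or 4 baseline rise.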 Some of the results follow.
Molecular target: G protein-activated inward rectifier potassium channel 2 (Homo sapiens) + G protein-activated inward rectifier potassium channel 1 (Homo sapiens) (UniProt P48051+P48549)
Sequence (P48051 whole entry, looked up): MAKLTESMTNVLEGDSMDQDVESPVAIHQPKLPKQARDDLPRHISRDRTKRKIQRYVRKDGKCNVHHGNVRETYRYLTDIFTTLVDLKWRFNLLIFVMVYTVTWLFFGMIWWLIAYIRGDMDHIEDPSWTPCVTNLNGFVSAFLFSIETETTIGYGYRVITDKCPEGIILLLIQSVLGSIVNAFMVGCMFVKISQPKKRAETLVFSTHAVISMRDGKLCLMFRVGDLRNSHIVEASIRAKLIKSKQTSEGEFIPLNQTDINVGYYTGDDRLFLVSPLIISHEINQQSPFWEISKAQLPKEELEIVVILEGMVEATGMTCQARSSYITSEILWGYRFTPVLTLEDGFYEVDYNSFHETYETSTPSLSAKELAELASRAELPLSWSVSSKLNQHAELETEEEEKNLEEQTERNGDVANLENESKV
Sequence (P48549 whole entry, looked up): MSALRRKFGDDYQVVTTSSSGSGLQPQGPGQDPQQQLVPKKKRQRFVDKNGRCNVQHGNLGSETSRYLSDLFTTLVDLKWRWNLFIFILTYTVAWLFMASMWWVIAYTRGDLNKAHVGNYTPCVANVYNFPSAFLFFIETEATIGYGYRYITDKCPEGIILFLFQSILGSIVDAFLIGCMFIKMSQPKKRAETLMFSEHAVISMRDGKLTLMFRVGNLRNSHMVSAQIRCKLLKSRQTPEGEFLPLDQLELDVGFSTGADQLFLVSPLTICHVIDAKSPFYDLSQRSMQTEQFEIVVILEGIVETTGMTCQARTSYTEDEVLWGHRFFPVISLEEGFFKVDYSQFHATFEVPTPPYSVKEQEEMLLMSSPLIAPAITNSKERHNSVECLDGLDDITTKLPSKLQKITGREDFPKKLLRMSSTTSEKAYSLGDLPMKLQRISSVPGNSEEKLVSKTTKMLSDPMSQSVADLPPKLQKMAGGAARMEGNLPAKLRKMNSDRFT
Assay: GIRK1/2 thallium flux modulators, retest, confirmation, cell-based, HEK293 rmGlu8/hGIRK1/2, FluoZin-2 (AID 623911)
Conditions: HEK293 rmGlu8/hGIRK1/2, thallium flux FluoZin-2; actives lie on both sides; glutamate co-added at its EC20 level

| SMILES | manual score |
| --- | --- |
| Cc1nc(N2CCN(C(=O)COc3ccccc3)CC2)c2c(C)c(C)sc2n1 | -0.5 (inactive) |
| O=c1c2ccccc2c(C=NCc2ccccn2)c(O)n1-c1ccccc1 | 0 (inactive) |
| CCOC(=O)Cc1csc(NC(=S)NC(=O)c2ccccc2C)n1 | 1 (active) |
| CC(Sc1nc2ccccc2c(=O)[nH]1)C(=O)O (configuration not stated) | 0 (inactive) |
| CCSc1nnc(NC(=O)NC(CC)(C(F)(F)F)C(F)(F)F)s1 | 1 (active) |
| CC(C)(C)NC(=O)C(=O)NNC(=O)COc1ccc(Br)cc1 | 1 (active) |
| Cc1ccc(NC(=O)COC(=O)CCC(=O)c2ccc(Cl)cc2)cc1S(=O)(=O)N(C)C | 1 (active) |
| CN(c1ccccc1C(=O)Nc1ccccc1C(=O)NCc1ccco1)S(C)(=O)=O | 0 (inactive) |
| Cc1cc(-c2n[nH]c(=S)n2/N=C/c2ccc(Br)s2)n[nH]1 | 0 (inactive) |
| Cn1c(N2CCCC2)nc2c1c(=O)n(Cc1ccc(Cl)cc1)c(=O)n2C | -0.5 (inactive) |
| CCCOc1ccc(/C=N/NC(=O)C(=O)Nc2ccccn2)cc1 | 0 (inactive) |
| CCC(CC)c1nnc(NC(=O)c2ccc3ccccc3n2)s1 | 0 (inactive) |
| Cc1ccc(C2CC2c2n[nH]c(=S)n2-c2ccc(Cl)cc2)cc1 (configuration not stated) | 0 (inactive) |
| CC12CCC(C(=O)N(CSC(=S)N/N=C\c3ccccc3O)C1=O)C2(C)C (configuration not stated) | 1 (active) |
| CSc1ccccc1NC(=O)Nc1ccc(Cl)cc1 | 1 (active) |
| CC1(C)NC(=O)NC2(C)NC(=O)NC(C)(C)C12 (configuration not stated) | 0 (inactive) |
| CC1CCCCN1CCCn1c(=S)[nH]c2ccccc2c1=O (configuration not stated) | 0 (inactive) |
| O=C(Nc1cccs1)Nc1c(F)c(F)c(F)c(F)c1F | 1 (active) |
| O=C(NC(=S)Nc1ccccc1Cl)c1csnn1 | 1 (active) |
| O=C(/C=C/c1ccccc1)c1cc(Br)ccc(=O)c1O | 1 (active) |
| O=C(NNC(=O)c1cc(-c2ccccc2)n(-c2ccccc2)n1)c1cccc([N+](=O)[O-])c1 | 0 (inactive) |
| O=C(NC(=S)NNC(=O)c1cccs1)c1ccc(Br)o1 | 1 (active) |
| O=C(c1ccc(CS(=O)(=O)c2ccc(Br)cc2)o1)N1CCN(c2ncccn2)CC1 | 0 (inactive) |

| SMILES | manual score |
| --- | --- |
| Cc1ccc(NC(=S)c2nc3ccccc3[nH]2)c(C)c1 | 1 (active) |
| CCc1cc2cc(C)ccc2nc1SCC(=O)N1CCN(C(=O)c2ccco2)CC1 | 0 (inactive) |
| O=C(CN1CCN(Cc2ccccc2)CC1)Nc1cccc(C(F)(F)F)c1 | 0 (inactive) |
| NC(=O)SCC(=O)Nc1cccc(Cl)c1 | 1 (active) |
| CN(C)CCCNC(=O)c1ccc(-c2nc(-c3ccc(Cl)cc3)cs2)cc1 | 0 (inactive) |
| CCn1c(SCc2nc(-c3ccccc3)no2)nc2ccccc21 | 0 (inactive) |
| Cc1csc(SCC(=O)Nc2nc3ccccc3s2)n1 | 0 (inactive) |
| O=C(CC(=O)c1ccccc1O)c1ccc(F)cc1 | 1 (active) |
| S=C(Nc1cccc(Br)c1)c1ccccc1 | 0 (inactive) |
| O=C(NC(=S)Nc1ccccc1N1CCCC1)c1ccc([N+](=O)[O-])cc1 | 1 (active) |
| COc1ccc(CC(=O)Nc2cc(=O)n(C)c(=O)n2C)cc1 | 0 (inactive) |
| CCOc1ccc(-c2cc(C)n3nc(C(N)=O)cc3n2)cc1 | 0 (inactive) |
| O=C(CSc1nc2ccccc2n1CCc1ccccc1)N1CCOCC1 | 0 (inactive) |
| COC(=O)C1=NN(C(=O)c2ccc(C)cc2)C(O)(c2ccc(Cl)cc2)C1 (configuration not stated) | 1 (active) |
| CCOc1cc(N2CCOCC2)c(OCC)cc1NC(=O)COC(=O)CCc1c[nH]c2ccccc12 | 0 (inactive) |
| CC(=O)C1=C(C)NC(SCC(=O)c2ccc(Cl)cc2Cl)=C(C#N)C1c1ccco1 (configuration not stated) | -1 (active) |
| Cc1cccc(C(=O)N2CCC(Cc3ccccc3)CC2)c1[N+](=O)[O-] | -1 (active) |
| COc1cc2c(C(=O)N3CCN(C4CCCCC4)CC3)cn(CC(C)C)c(=O)c2cc1OC | -1 (active) |
| Cc1oncc1C(=S)Nc1ccccc1 | 0 (inactive) |
| O=C(NC(=S)Nc1nc2ccccc2s1)c1cccs1 | 0.5 (inactive) |
| Cc1ccc2cccc(NC(=S)NC(=O)c3ccnn3C)c2n1 | 0 (inactive) |
| COC(=O)c1ccc(NC(=O)CSc2nnc(COc3ccccc3)n2C)cc1 | 3 (inactive) |
| CC(=O)c1c(C)[nH]c(C(=O)CSc2ncnc3sc(-c4ccccc4)cc23)c1C | 1 (active) |

| SMILES | manual score |
| --- | --- |
| C=CCNC(=O)NC(=S)c1ccccc1 | 0 (inactive) |
| CC(=O)Nc1ccc(SCC(=O)c2cc(C)n(-c3ccccc3F)c2C)cc1 | 0 (inactive) |
| Cc1oc(-c2cccc(Cl)c2)nc1CN1CCC(C(=O)NCc2ccco2)CC1 | -1 (active) |
| CCCOc1ccc(C(=O)NNC(=S)NC(=O)CC)cc1 | 1 (active) |
| CCCCN1C(=O)c2ccccc2C1C(=O)NC1CCCC1 (configuration not stated) | 0 (inactive) |
| O=C(Nc1ccccc1-c1nnn(CC(=O)N2CCc3ccccc3C2)n1)C1CCC1 | 0 (inactive) |
| CS(=O)(=O)N(CCc1ccccc1)CC(=O)NCc1ccc2c(c1)OCO2 | 0 (inactive) |
| CCCN(CCC)CC(O)Cn1cc(/C=C/C(=O)c2cccs2)c2ccccc21 (configuration not stated) | 3 (inactive) |
| Cc1ccc(-n2nc(-c3cccs3)cc2C(=O)NCC2CCCO2)c(C)c1 (configuration not stated) | -1 (active) |
| Cc1ccc(NC(=O)COC(=O)/C=C/c2ccco2)cc1S(=O)(=O)N(C)C | 1 (active) |
| COc1cccc(NC(=O)CC2COc3ccccc3O2)c1 (configuration not stated) | 1 (active) |
| COc1cc(C)ccc1OCCOc1cc(C)ccc1Cl | 0 (inactive) |
| Cc1cccc(N2C(=O)CS/C2=N\NC(=O)c2ccc(Cl)cc2)c1C | 1 (active) |
| O=C(NC(=S)N1CCN(Cc2ccccc2)CC1)c1ccccc1 | 1 (active) |
| CCOC(=O)CSc1cccc2cccnc12 | 0 (inactive) |
| C=C(C)CNC(=S)N/N=C1\CCCCc2ccccc21 | 0 (inactive) |
| CCCSc1nnc(Nc2ccccc2C)s1 | 1 (active) |
| O=C1OCCC1Sc1nc2cc(Cl)ccc2n1Cc1ccccc1 (configuration not stated) | 0 (inactive) |
| COC(=O)c1sc(NC(=S)NC(=O)c2cccc(C)c2)nc1C | 0 (inactive) |
| COc1cc2cnncc2cc1OC | 0 (inactive) |
| CCOc1ccccc1N1CCN(C(=O)c2cc3c(s2)CCC3)CC1 | -0.5 (inactive) |

From PubChem BioAssay AID623911 (Vanderbilt High Throughput Screening Facility, 2012)
